For 18 compounds, growth inhibition, inhibition and outcome results are on record in PubChem BioAssay.

By inhibition is commonly meant the change of the read-out against control, counted positive when it falls.

SMILES strings stand for the structures. Several values for one entry are separate records, joined by “and”; a condition that tells them apart may be missing. Equal values may be shown once. Unmarked numbers belong to inactive results. For part of these data: Potency and affinity values are given separately. Activity calls are given as the source filed them. Unless noted, how the calls were made is not given here.

Test [1] in a line: antimalarial activity against Dd2 strain (AID 2302;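 active means growth inhibition above 50% at the single 2 µM test dose, taken to imply half-maximal potency below 2 µM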;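 further: 0% = DMSO untreated growth and 100% = chloroquine plus artemisinin killed control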). The following applies: P. falciparum Dd2 in RBCs, LDH growth readout, 72 h; at 2 µM; hits give high values.
Test [2] is described as follows: human hepatoma cell viability loss – ATP luminescence, cytotoxicity control for P. falciparum antimalarial project, primary screen (AID 2303;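 active means inhibition above 50%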;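 further: 0% = DMSO wells and 100% = digitonin-killed cells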). The following applies: HepG2 viability, 24-48 h, at 10 µM, hits give high values.
Test [3] deals with L-lactate dehydrogenase (Plasmodium falciparum (isolate CDC / Honduras)) (UniProt Q27743). Description: PfLDH activity inhibition – cell lysate, 3D7 strain, counter-screen for P. falciparum growth inhibition project (AID 2304).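 Further: 0% = vehicle and 100% = reference inhibitor.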 The following applies: P. falciparum 3D7 crude extract, LDH APAD/NBT absorbance; at 2 µM; hits give high values. In general terms: The purpose of a counterscreen is to sort out artefacts and off-target activity.
Chain of L-lactate dehydrogenase (Plasmodium falciparum (isolate CDC / Honduras)) (Q27743 whole entry, looked up): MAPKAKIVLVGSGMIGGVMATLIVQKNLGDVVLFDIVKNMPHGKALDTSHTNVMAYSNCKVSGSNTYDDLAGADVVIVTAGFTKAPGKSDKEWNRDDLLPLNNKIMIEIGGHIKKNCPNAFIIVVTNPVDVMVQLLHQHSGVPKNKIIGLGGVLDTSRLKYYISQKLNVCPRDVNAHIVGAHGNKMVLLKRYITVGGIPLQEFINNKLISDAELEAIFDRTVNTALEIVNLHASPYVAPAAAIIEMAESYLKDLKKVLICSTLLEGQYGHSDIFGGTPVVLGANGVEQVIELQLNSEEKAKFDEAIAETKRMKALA

The nature of test [4]: inhibition of 3D7 malaria parasite growth – strain 3D7 (AID 2306).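 Further: 0% = DMSO wells and 100% = chloroquine plus artemisinin control wells.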 The following applies: P. falciparum 3D7 erythrocytic growth, LDH absorbance, 72 h; at 2 µM; hits give high values.
Test [5] deals with Calcium-dependent protein kinase 1 (Plasmodium falciparum (isolate 3D7)) (UniProt P62344). Description: PfCDPK1 kinase inhibitors, biochemical, TCAMS library (AID 1159585; cut-off not given, nearly all actives have IC50 up to about 0.98 µM;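 further: inhibitors leave more ATP so luminescence rises with inhibition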). The following applies: recombinant PfCDPK1, Kinase-Glo ATP depletion luminescence.
Chain of Calcium-dependent protein kinase 1 (Plasmodium falciparum (isolate 3D7)) (P62344 whole entry, looked up): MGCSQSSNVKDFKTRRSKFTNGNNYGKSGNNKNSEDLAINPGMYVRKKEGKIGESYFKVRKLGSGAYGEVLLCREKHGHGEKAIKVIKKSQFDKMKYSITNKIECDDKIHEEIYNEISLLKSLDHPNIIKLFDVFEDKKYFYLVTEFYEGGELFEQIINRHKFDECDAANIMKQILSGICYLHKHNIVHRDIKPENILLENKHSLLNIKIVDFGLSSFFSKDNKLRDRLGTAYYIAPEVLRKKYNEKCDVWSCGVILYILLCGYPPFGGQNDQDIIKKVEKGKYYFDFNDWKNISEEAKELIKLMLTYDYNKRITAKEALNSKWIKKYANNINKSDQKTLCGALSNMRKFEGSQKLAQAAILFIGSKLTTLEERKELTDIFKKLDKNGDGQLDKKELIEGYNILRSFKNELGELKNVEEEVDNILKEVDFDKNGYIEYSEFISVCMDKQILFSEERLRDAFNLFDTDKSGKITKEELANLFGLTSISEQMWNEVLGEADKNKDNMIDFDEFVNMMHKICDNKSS
Test [6] concerns the target Plasmodium falciparum protein kinase 6 (PK6, PF3D7_1337100) (UniProt Q8IDW1). As to the kind of experiment: PfPK6 kinase inhibitors, biochemical, TCAMS library (AID 1159586). The following applies: recombinant PfPK6, Kinase-Glo ATP depletion luminescence. A general note: In Kinase-Glo more light means more ATP remaining.
For test [7], the target named is Protein kinase 7 (PK7), Plasmodium falciparum 3D7 (PF3D7_0213400) (UniProt Q7YTF7). Description: inhibition of Plasmodium PK7 catalytic activity – biochemical, TCAMS antimalarial set, Kinase-Glo luminescence (AID 1159587). The following applies: recombinant PfPK7, Kinase-Glo ATP depletion luminescence.
Chain of Protein kinase 7 (PK7), Plasmodium falciparum 3D7 (PF3D7_0213400) (Q7YTF7 1-343): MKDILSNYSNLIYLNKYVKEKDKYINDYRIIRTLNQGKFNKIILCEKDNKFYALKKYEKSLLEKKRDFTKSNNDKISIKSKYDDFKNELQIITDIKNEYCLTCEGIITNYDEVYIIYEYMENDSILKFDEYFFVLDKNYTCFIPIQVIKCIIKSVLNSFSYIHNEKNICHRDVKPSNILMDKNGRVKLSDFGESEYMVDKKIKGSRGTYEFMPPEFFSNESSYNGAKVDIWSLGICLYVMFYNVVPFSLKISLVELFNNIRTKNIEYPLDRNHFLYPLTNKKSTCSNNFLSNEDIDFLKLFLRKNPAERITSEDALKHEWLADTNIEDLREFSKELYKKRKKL
In test [8] the target is Calcium-dependent protein kinase 4 (Plasmodium falciparum (isolate 3D7)) (UniProt Q8IBS5). As to the kind of experiment: PfCDPK4 kinase inhibitors, biochemical, TCAMS library (AID 1159588; cut-off not given, nearly all actives have IC50 up to about 0.91 µM). The following applies: recombinant PfCDPK4, Kinase-Glo ATP depletion luminescence.
Chain of Calcium-dependent protein kinase 4 (Plasmodium falciparum (isolate 3D7)) (Q8IBS5 whole entry, looked up): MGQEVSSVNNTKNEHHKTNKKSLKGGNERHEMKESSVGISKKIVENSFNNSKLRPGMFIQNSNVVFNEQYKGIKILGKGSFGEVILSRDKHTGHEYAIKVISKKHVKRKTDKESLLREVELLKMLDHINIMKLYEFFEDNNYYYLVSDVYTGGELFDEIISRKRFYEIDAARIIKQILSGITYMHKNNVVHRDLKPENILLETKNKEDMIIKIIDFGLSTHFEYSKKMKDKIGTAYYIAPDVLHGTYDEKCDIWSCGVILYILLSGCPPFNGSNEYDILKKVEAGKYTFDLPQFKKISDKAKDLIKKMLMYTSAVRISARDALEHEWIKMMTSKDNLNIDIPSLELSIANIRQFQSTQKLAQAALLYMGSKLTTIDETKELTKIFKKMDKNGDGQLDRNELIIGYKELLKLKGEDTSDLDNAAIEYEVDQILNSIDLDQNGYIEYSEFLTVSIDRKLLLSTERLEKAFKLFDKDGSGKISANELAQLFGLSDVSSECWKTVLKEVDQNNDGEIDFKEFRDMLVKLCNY

Chain of Plasmodium falciparum protein kinase 6 (PK6, PF3D7_1337100) (Q8IDW1 1-305): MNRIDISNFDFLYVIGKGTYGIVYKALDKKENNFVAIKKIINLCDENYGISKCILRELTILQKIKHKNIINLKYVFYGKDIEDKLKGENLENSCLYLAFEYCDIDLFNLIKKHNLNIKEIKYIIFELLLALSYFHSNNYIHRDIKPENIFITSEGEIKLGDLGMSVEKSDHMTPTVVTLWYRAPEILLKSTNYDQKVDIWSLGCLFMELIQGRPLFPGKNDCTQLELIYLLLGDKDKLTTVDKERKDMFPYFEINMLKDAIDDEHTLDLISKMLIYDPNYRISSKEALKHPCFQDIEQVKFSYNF

Consider `CC(C)CCNC(=O)c1cc(C(=O)c2cc(F)ccc2O)cn(CCC(C)C)c1=O`, for which the growth inhibition in test [1] is 45%; in test [4], 100% (active). In addition, the inhibition is 14% in test [2] and -1% in test [3]. For the same compound, the outcome in test [5], in test [6], in test [7] and in test [8] was inactive.

As for `CC(Cc1ccc(OCCCCOc2ccccc2)cc1)NCCC1CCCN1C` (centres undefined), the growth inhibition in test [1] was 98% (active); in test [4], 99% (active). The inhibition in test [2] was 100% (active); in test [3], 3%. Also, the result in test [5], in test [6], in test [7] and in test [8] was inactive.

With `O=C1c2ccccc2CCC1CCN1CC=C(c2c[nH]c3ccccc23)CC1` (centres undefined), the growth inhibition is 83% (active) in test [1] and 89% (active) in test [4]. The results for the inhibition in test [2] and in test [3] were 5% and 7%, respectively. The outcome in test [5], in test [6], in test [7] and in test [8] was inactive.

For `CC(Cc1ccc(CSC(C)C)cc1)NCC(O)c1cccc(Cl)c1` (centres undefined), the growth inhibition in test [1] and in test [4] was 98% (active) in each case. Further, the inhibition in test [2] was 11%; in test [3] it was -8%. In addition, the result in test [5], in test [6], in test [7] and in test [8] was inactive.

Regarding `CS(=O)(=O)Nc1ccc2c(C3CCN(CC4CCN(C(=O)/C=C/c5ccc(Cl)c(Cl)c5)CC4)CC3)c[nH]c2c1`, the growth inhibition is 70% (active) in test [1] and 99% (active) in test [4]. Moreover, the inhibition in test [2] is 28%; in test [3], -3%. Besides, the outcome in test [5], in test [6], in test [7] and in test [8] was inactive.

Regarding `Cc1ccc(CC(C)NC[C@H](O)c2cccc(Cl)c2)cc1` (some centres undefined), the values for the growth inhibition in test [1] and in test [4] were 47% and 96% (active), respectively. Moreover, the inhibition in test [2] is 15%; in test [3] it was -3%. Moreover, the outcome in test [5], in test [6], in test [7] and in test [8] was inactive.

`CCCCOC(C(=O)OCC1CCCN1C)(c1ccccc1)c1ccccc1` (centres undefined): the growth inhibition in test [1] was 2%; in test [4], 100% (active). The inhibition is 3% in test [2] and 6% in test [3]. The result in test [5], in test [6], in test [7] and in test [8] was inactive.

As for `CC(=O)C1(c2ccccc2)CCN(CCC2(c3ccc(Cl)c(Cl)c3)CN(C(=O)C3CCCC3)CCO2)CC1` (centres undefined), the values for the growth inhibition in test [1] and in test [4] were 70% (active) and 88% (active), respectively. For the same compound, the figures for the inhibition in test [2] and in test [3] were 11% and 1%, respectively. The result in test [5], in test [6], in test [7] and in test [8] was inactive.

Turning to `CC[C@H]1CN2CC[C@H]1C[C@H]2[C@H](O)c1ccnc2ccc(OC)cc12`, the growth inhibition in test [1] was 62% (active); in test [4] it was 100% (active). Also, the values for the inhibition in test [2] and in test [3] were -8% and -4%, respectively. The result in test [5], in test [6], in test [7] and in test [8] was inactive.

As for `CN(c1ccnc(Nc2ccc(CS(C)(=O)=O)cc2)n1)C1CCN(Cc2ccccc2)CC1`, the figures for the growth inhibition in test [1] and in test [4] were 9% and 83% (active), respectively. The values for the inhibition in test [2] and in test [3] were 10% and 1%, respectively. For the same compound, the outcome in test [5], in test [6], in test [7] and in test [8] was inactive.

On to `CS(=O)(=O)Nc1ccc2[nH]cc(C3CCN(CC4CCN(C(=O)/C=C/c5ccc(Cl)c(Cl)c5)CC4)CC3)c2c1`, for which the figures for the growth inhibition in test [1] and in test [4] were 92% (active) and 101% (active), respectively. Besides, the inhibition was 27% in test [2] and -5% in test [3]. Also, the result in test [5], in test [6], in test [7] and in test [8] was inactive.

With `O=C(Cc1cc(=O)oc2cc(O)ccc12)NC1CCC(CN2CCC(c3c[nH]c4ccccc34)CC2)CC1` (centres undefined), the growth inhibition in test [1] is -10%; in test [4] it was 96% (active). Moreover, the inhibition is 5% in test [2] and -1% in test [3]. Also, the outcome in test [5], in test [6], in test [7] and in test [8] was inactive.

For the compound `CC[C@H]1CN2CC[C@H]1C[C@H]2[C@H](O)c1cc(-c2ccc(F)cc2C)nc2ccc(OC)cc12`, the growth inhibition in test [1] is 100% (active); in test [4] it was 99% (active). Moreover, the values for the inhibition in test [2] and in test [3] were -2% and -3%, respectively. Also, the result in test [5], in test [6], in test [7] and in test [8] was inactive.

Consider `CCN(CC)CCN1C(=O)C(O)(c2ccccc2Cl)c2c1cc(C#N)cc2C(F)(F)F` (centres undefined), for which the values for the growth inhibition in test [1] and in test [4] were 19% and 88% (active), respectively. Besides, the inhibition in test [2] was 21%; in test [3], -1%. The outcome in test [5], in test [6], in test [7] and in test [8] was inactive.

Turning to `COc1ccc(C=CC(=O)NC2CCC(CN3CCC(c4c[nH]c5ccccc45)CC3)CC2)cc1` (centres undefined), the growth inhibition in test [1] was 60% (active) and 61% (active); in test [4], 100% (active). Also, the inhibition in test [2] is 13% and 30%; in test [3], -6% and -7%. In addition, the outcome in test [5], in test [6], in test [7] and in test [8] was inactive.

Consider `CCCc1cc(O)c2c3c(c(=O)oc2c1)CN(C)CC3`, for which the figures for the growth inhibition in test [1] and in test [4] were 50% (active) and 98% (active), respectively. Besides, the figures for the inhibition in test [2] and in test [3] were 12% and 0%, respectively. Also, the outcome in test [5], in test [6], in test [7] and in test [8] was inactive.

In the case of `C=C[C@@H]1CN2CC[C@H]1C[C@H]2[C@H](O)c1cc(-c2ccc(Cl)cc2)nc2ccc(OC)cc12`, the figures for the growth inhibition in test [1] and in test [4] were 98% (active) and 99% (active), respectively. In addition, the inhibition in test [2] was 38%; in test [3], 0%. Further, the result in test [5], in test [6], in test [7] and in test [8] was inactive.

Turning to `Cc1[nH]c2ccccc2c1C1CCN(CC2CCC(NC(=O)/C=C/c3ccc(Cl)c(Cl)c3)CC2)CC1` (centres undefined), the growth inhibition in test [1] was 93% (active); in test [4] it was 101% (active). Moreover, the inhibition is 15% in test [2] and 1% in test [3]. The result in test [5], in test [6], in test [7] and in test [8] was inactive.
